Laboratory results published in PubChem BioAssay.
“And” between values parts separate entries of the source, which are not always exact repeats. Equal values may be shown once. The source made the active and inactive calls.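 How the source made its calls, unless noted: active means mean z-score across replicates of 1.96 or higher in either the MELAS or the Rieske mutant cell line; inactive means the rest.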

assay: viability loss with induced miR-34 in A549 – imaging, A549 dox-inducible miR-34, nuclei and caspase counts, primary screen (AID 1347080); details: A549 miR-34 inducible, Hoechst nuclei count, 48 h; measured here: relative caspase fold change +Dox/-Dox

Structure (SMILES)	fold change
COC(=O)[C@H](c1ccccc1Cl)N1CCc2sccc2C1	1.69 and 3.06 and 2.09
COc1ccc(C[C@H](N)C(=O)N[C@H]2[C@@H](O)[C@H](n3cnc4c(N(C)C)ncnc43)O[C@@H]2CO)cc1	1.77 and 0.862
Cc1cccc(C)c1NC(=O)C1CCCCN1C (stereo unspecified)	1.53 and 0.775 and 2.13
O=c1ccc2ccc(O)c(O)c2o1	1.4 and 0.597
CC[C@H]1OC(=O)[C@H](C)[C@@H](O[C@H]2C[C@@](C)(OC)[C@@H](O)[C@H](C)O2)[C@H](C)[C@@H](O[C@@H]2O[C@H](C)C[C@H](N(C)C)[C@H]2O)[C@](C)(OC)C[C@@H](C)C(=O)[C@H](C)[C@@H](O)[C@]1(C)O	4.5 and 0.962
Cc1occc(=O)c1O	0.534
Nc1ncnc2c1ncn2[C@@H]1O[C@H](CO)[C@@H](O)[C@@H]1O	2.09 and 4.39 and 1.09
C[N+]1(C)CCCC(OC(=O)C(O)(c2ccccc2)c2ccccc2)C1 (stereo unspecified)	0.965 and 1.32 and 4.07
CCCCC(=O)N(Cc1ccc(-c2ccccc2-c2nn[nH]n2)cc1)[C@H](C(=O)O)C(C)C	0.477 and 2.43
C[C@H]1COc2c(N3CCN(C)CC3)c(F)cc3c(=O)c(C(=O)O)cn1c23	6.58 and 0.734
O=[N+]([O-])c1cccc2cn[nH]c12	0.865 and 1.54 and 0.678
COc1ccc(-c2cc(=O)c3c(OC)c(OC)c(OC)c(OC)c3o2)cc1OC	1.14 and 0.279

same assay, conditions: A549 miR-34 inducible, Hoechst nuclei count, 48 h; measured here: total cells with miR-34 induction; stronger effect = lower value

Structure (SMILES)	cell count
COC(=O)[C@H](c1ccccc1Cl)N1CCc2sccc2C1	9850 and 11200 and 8380
COc1ccc(C[C@H](N)C(=O)N[C@H]2[C@@H](O)[C@H](n3cnc4c(N(C)C)ncnc43)O[C@@H]2CO)cc1	1000 and 950
Cc1cccc(C)c1NC(=O)C1CCCCN1C (stereo unspecified)	8050 and 8030 and 11600
O=c1ccc2ccc(O)c(O)c2o1	7930 and 10100
CC[C@H]1OC(=O)[C@H](C)[C@@H](O[C@H]2C[C@@](C)(OC)[C@@H](O)[C@H](C)O2)[C@H](C)[C@@H](O[C@@H]2O[C@H](C)C[C@H](N(C)C)[C@H]2O)[C@](C)(OC)C[C@@H](C)C(=O)[C@H](C)[C@@H](O)[C@]1(C)O	11300 and 8870
Cc1occc(=O)c1O	9050
Nc1ncnc2c1ncn2[C@@H]1O[C@H](CO)[C@@H](O)[C@@H]1O	9780 and 10000 and 8360
C[N+]1(C)CCCC(OC(=O)C(O)(c2ccccc2)c2ccccc2)C1 (stereo unspecified)	10300 and 8730 and 11200
CCCCC(=O)N(Cc1ccc(-c2ccccc2-c2nn[nH]n2)cc1)[C@H](C(=O)O)C(C)C	8040 and 10600
C[C@H]1COc2c(N3CCN(C)CC3)c(F)cc3c(=O)c(C(=O)O)cn1c23	11000 and 8630
O=[N+]([O-])c1cccc2cn[nH]c12	10200 and 8750 and 8260
COc1ccc(-c2cc(=O)c3c(OC)c(OC)c(OC)c(OC)c3o2)cc1OC	9210 and 7680

same assay, conditions: A549 miR-34 inducible, Hoechst nuclei count, 48 h; measured here: total cells without miR-34 induction

Structure (SMILES)	cell count
COC(=O)[C@H](c1ccccc1Cl)N1CCc2sccc2C1	10100 and 12600 and 9870
COc1ccc(C[C@H](N)C(=O)N[C@H]2[C@@H](O)[C@H](n3cnc4c(N(C)C)ncnc43)O[C@@H]2CO)cc1	976 and 910
Cc1cccc(C)c1NC(=O)C1CCCCN1C (stereo unspecified)	8240 and 8660 and 13200
O=c1ccc2ccc(O)c(O)c2o1	8840 and 10800
CC[C@H]1OC(=O)[C@H](C)[C@@H](O[C@H]2C[C@@](C)(OC)[C@@H](O)[C@H](C)O2)[C@H](C)[C@@H](O[C@@H]2O[C@H](C)C[C@H](N(C)C)[C@H]2O)[C@](C)(OC)C[C@@H](C)C(=O)[C@H](C)[C@@H](O)[C@]1(C)O	12700 and 10400
Cc1occc(=O)c1O	6830
Nc1ncnc2c1ncn2[C@@H]1O[C@H](CO)[C@@H](O)[C@@H]1O	10300 and 12000 and 9720
C[N+]1(C)CCCC(OC(=O)C(O)(c2ccccc2)c2ccccc2)C1 (stereo unspecified)	10800 and 10200 and 12500
CCCCC(=O)N(Cc1ccc(-c2ccccc2-c2nn[nH]n2)cc1)[C@H](C(=O)O)C(C)C	8430 and 12500
C[C@H]1COc2c(N3CCN(C)CC3)c(F)cc3c(=O)c(C(=O)O)cn1c23	12300 and 10100
O=[N+]([O-])c1cccc2cn[nH]c12	9850 and 10100 and 9080
COc1ccc(-c2cc(=O)c3c(OC)c(OC)c(OC)c(OC)c3o2)cc1OC	9390 and 7920

assay: blockers of cellular phospholipid synthesis – cell-based, LOPAC library, screen 4, primary screen (AID 1347384; call rule not given here); details: animal cells, phospholipid biosynthesis inhibition screen; at 10 µM

Structure (SMILES)	outcome
COc1ccc(/C=C/C(=O)Nc2ccccc2C(=O)O)cc1OC	inactive
CC1=C(/C=C/C(C)=C/C=C/C(C)=C\C(=O)O)C(C)(C)CCC1	inactive
O=c1ccc2ccc(O)c(O)c2o1	inactive
CN(C)c1nc(N(C)C)nc(N(C)C)n1	inactive
CNCCC(Oc1ccc(C(F)(F)F)cc1)c1ccccc1 (stereo unspecified)	inactive
CC(C)NCC(O)COc1ccc(CC(N)=O)cc1 (stereo unspecified)	inactive
CC(C)NCC(O)COc1cccc2ccccc12 (stereo unspecified)	inactive
O=[N+]([O-])c1cccc2cn[nH]c12	inactive

assay: MELAS cybrid and Rieske KO viability enhancers – cell-based, MELAS cybrids, Rieske KO mouse fibroblasts, CellTiter-Glo, primary screen (AID 1508586); details: MELAS cybrid survival, low glucose, CellTiter-Glo 48 h; stronger effect = higher value;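 further: z relative to plate mean and SD of compound and empty wells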

Structure (SMILES)	z-score
COC(=O)[C@H](c1ccccc1Cl)N1CCc2sccc2C1	-0.401 (inactive) and -0.448 (inactive)
COc1ccc(C[C@H](N)C(=O)N[C@H]2[C@@H](O)[C@H](n3cnc4c(N(C)C)ncnc43)O[C@@H]2CO)cc1	0.777 (inactive)
COc1ccc(/C=C/C(=O)Nc2ccccc2C(=O)O)cc1OC	0.761 (inactive) and 0.318 (inactive)
CC1=C(/C=C/C(C)=C/C=C/C(C)=C\C(=O)O)C(C)(C)CCC1	-0.17 (inactive)
Cc1cccc(C)c1NC(=O)C1CCCCN1C (stereo unspecified)	-0.27 (inactive) and -0.937 (inactive)
O=c1ccc2ccc(O)c(O)c2o1	-0.407 (inactive)
CN(C)c1nc(N(C)C)nc(N(C)C)n1	-0.405 (inactive) and 0.759 (inactive) and 0.19 (inactive)
CC[C@H]1OC(=O)[C@H](C)[C@@H](O[C@H]2C[C@@](C)(OC)[C@@H](O)[C@H](C)O2)[C@H](C)[C@@H](O[C@@H]2O[C@H](C)C[C@H](N(C)C)[C@H]2O)[C@](C)(OC)C[C@@H](C)C(=O)[C@H](C)[C@@H](O)[C@]1(C)O	-0.605 (inactive) and -0.357 (inactive)
CNCCC(Oc1ccc(C(F)(F)F)cc1)c1ccccc1 (stereo unspecified)	1.26 (inactive) and -0.395 (inactive) and -0.285 (inactive)
CS(=O)(=O)c1ccc(C2=C(c3ccccc3)C(=O)OC2)cc1	-0.068 (inactive) and 0.18 (inactive) and -0.373 (inactive)
Nc1ncnc2c1ncn2[C@@H]1O[C@H](CO)[C@@H](O)[C@@H]1O	-2.73 (inactive) and -2.26 (inactive)
CC(C)NCC(O)COc1ccc(CC(N)=O)cc1 (stereo unspecified)	-0.4 (inactive)
C[N+]1(C)CCCC(OC(=O)C(O)(c2ccccc2)c2ccccc2)C1 (stereo unspecified)	0.378 (inactive)
CCCCC(=O)N(Cc1ccc(-c2ccccc2-c2nn[nH]n2)cc1)[C@H](C(=O)O)C(C)C	0.123 (inactive) and -0.397 (inactive)
C[C@H]1COc2c(N3CCN(C)CC3)c(F)cc3c(=O)c(C(=O)O)cn1c23	-0.0762 (inactive)
COc1ccc(-c2cc(=O)c3c(OC)c(OC)c(OC)c(OC)c3o2)cc1OC	-0.237
CC(C(=O)O)c1ccc(-c2ccccc2)c(F)c1 (stereo unspecified)	-0.289 (inactive) and 0.565 (inactive) and 0.434 (inactive)
